Test results: PubChem BioAssay (NCI)
About 83,000 compounds went through this panel and 20% of them were active in at least one assay; those are over-represented in the sample as a whole.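 Note: values are percent growth. 100 is the growth of untreated cells, values between 100 and 0 indicate rising inhibition; between -100 and 0 indicates cell death.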 Values without a mark were called inactive. Activity calls are given as the source filed them. The calls were made as follows: active = growth percent below 10; inactive = the rest.

System: HL-60(TB) leukemia
Experiment: NCI-60 one-dose screen, 48 h (100 = growth as untreated, 0 = no growth, -100 = all killed)
Details: 10 µM unless noted

For CCCCCCNCc1cc(C(C)(C)C)cc(CNCCCCCC)c1O, the growth was -45.1% (active).
COc1ccc2oc(=O)cc(C3c4ccc([nH]4)C(c4cc(=O)oc5ccc(OC)cc45)c4ccc([nH]4)C(c4cc(=O)oc5ccc(OC)cc45)c4ccc([nH]4)C(c4cc(=O)oc5ccc(OC)cc45)c4ccc3[nH]4)c2c1 (centres undefined) was tested, and the growth was -14.5% (active).
For COc1ccc(N=Nc2nccs2)c(O)c1, the growth was -32.2% (active).
In the case of C=CCn1c2ccccc2c2c3c(c4c5ccccc5n(CC=C)c4c21)C(=O)N(O)C3=O, the growth was -39.5% (active).

First: O=P(OCCCl)(OCCCl)C(O)c1ccccc1Cl (centres undefined)
Second: CC(=O)Oc1cc(OC(C)=O)c2ccccc2c1OC(C)=O
The growth of the first is higher: 96.2% for the first, 23.3% for the second.

Going from O=C(CCN1C(=O)/C(=C/c2ccc(O)cc2)SC1=S)Nc1ccc(Cl)cc1 to O=C(Nc1ccc(OCc2nnc(-c3ccc(Cl)cc3)o2)c(F)c1)Nc1ccc(Cl)c(Cl)c1, the growth rises from 65.5% to 95.5%.

Compared with O=C(Cc1ccc(/C=C/C(=O)c2ncc[nH]2)cc1)Nc1cc(C(F)(F)F)cc(C(F)(F)F)c1, O=C(Cc1ccc(F)c(F)c1)Nc1cc(C2(C(F)(F)F)CC2)nn1Cc1ccccc1 is lower in growth: 52.1% for the first, 11.9% for the second.

First: COc1ccc2c(c1)-c1c(c3cc(OC)ccc3n(CCN(C)C)c1=O)C2=O
Second: CN(C)CC/C=C1\c2ccccc2Sc2ccc(Cl)cc21
The growth of the first is lower: 18% for the first, 94.2% for the second.

Compared with COc1ccc(C(O)(c2ccccc2)C(C(=O)O)c2ccccc2)cc1 (centres undefined), COc1ccc(C2CC(c3ccccc3)=NN2c2nc(C)c(C(C)=O)s2)cc1 (centres undefined) is lower in growth: 110% for the first, 101% for the second.
